# Data from PubChem BioAssay.
# “And” between values parts separate entries of the source, which are not always exact repeats. Equal values may be shown once. Records with an inconclusive call do not appear. The source made the active and inactive calls.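 How the source made its calls, unless noted: active means normalized viability below 100% at a tested concentration; inactive means the rest.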
# Columns and labels:
# [1] = growth inhibition of DIPG cells – cell-based, MIPE4.0 library, CellTiter-Glo luminescence, qHTS (AID 1347066; cut-off not given, nearly all actives have AC50 up to about 30 µM;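 further: cells exposed to compound for 48 hours before readout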); details: SU-DIPG-VI viability, CellTiter-Glo ATP luminescence
# [2] = JHH-DIPG-1 glioma cell viability, MIPE5.0 library, CellTiter-Glo luminescence, qHTS (AID 1347067; cut-off not given, nearly all actives have AC50 up to about 26 µM;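 further: cells exposed to compound for 48 hours before readout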); details: JHH-DIPG-1 glioma viability, CellTiter-Glo ATP luminescence
# [3] = growth inhibition of DIPG cells – cell-based, MIPE5.0 library, qHTS (AID 1347068; cut-off not given, nearly all actives have IC50 up to about 30 µM); details: SU-DIPG-XXV viability
# [4] = viability loss with induced miR-34 in A549 – imaging, A549 dox-inducible miR-34, nuclei and caspase counts, primary screen (AID 1347080;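 active means compounds whose cell count with miR-34 switched on is under 0.7 times the count with it off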); details: A549 miR-34 inducible, Hoechst nuclei count, 48 h
# [5] = MELAS cybrid and Rieske KO viability enhancers – cell-based, MELAS cybrids, Rieske KO mouse fibroblasts, CellTiter-Glo, primary screen (AID 1508586;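 active means mean z-score across replicates of 1.96 or higher in either the MELAS or the Rieske mutant cell line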;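 further: z relative to plate mean and SD of compound and empty wells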); details: low glucose
# [6] = biological target: NAD(+) hydrolase SARM1 (Homo sapiens) (UniProt Q6SZW1); test: blocking NAD cleavage by SARM1 SAM-TIR – cell lysate, NAD-Glo luminescence (AID 1508614;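 active means compound whose remaining NAD level is above about 45 nM, limit read from the data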); details: SAM-TIR HEK293T lysate NADase, at 1 µM, stronger effect = higher value
# Chain of NAD(+) hydrolase SARM1 (Homo sapiens) (Q6SZW1 whole entry, looked up, the tested form may be a part): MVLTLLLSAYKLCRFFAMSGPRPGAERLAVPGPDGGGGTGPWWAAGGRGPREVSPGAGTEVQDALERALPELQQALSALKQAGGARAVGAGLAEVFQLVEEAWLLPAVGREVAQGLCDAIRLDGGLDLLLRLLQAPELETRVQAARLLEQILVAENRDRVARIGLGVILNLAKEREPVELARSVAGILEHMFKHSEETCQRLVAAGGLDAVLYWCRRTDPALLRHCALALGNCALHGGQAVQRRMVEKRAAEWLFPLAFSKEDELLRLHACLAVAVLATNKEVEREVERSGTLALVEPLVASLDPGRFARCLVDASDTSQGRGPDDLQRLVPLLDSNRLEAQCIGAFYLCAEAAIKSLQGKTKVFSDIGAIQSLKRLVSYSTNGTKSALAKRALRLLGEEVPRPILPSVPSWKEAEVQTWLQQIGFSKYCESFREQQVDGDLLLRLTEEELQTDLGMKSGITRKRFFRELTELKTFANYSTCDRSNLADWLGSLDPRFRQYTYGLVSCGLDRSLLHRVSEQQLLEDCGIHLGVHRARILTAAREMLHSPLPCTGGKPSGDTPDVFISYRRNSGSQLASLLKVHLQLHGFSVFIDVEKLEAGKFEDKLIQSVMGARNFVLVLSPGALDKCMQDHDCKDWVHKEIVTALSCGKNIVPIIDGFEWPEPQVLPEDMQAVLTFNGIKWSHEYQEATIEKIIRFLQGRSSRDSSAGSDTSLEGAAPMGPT
# [7] = biological target: Mitogen-activated protein kinase 7 (Homo sapiens) (UniProt Q13164); test: Gal4-ERK5 driven luciferase induction – cell-based, HTS, primary screen (AID 1508626;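 active means luciferase signal above three times the same-plate solvent-only control wells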;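 further: luciferase driven by Gal4-ERK5 fusion binding five Gal4 sites before minimal TATA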); details: HeLa Gal4-ERK5 transactivation, 18 h, at 5 µM, stronger effect = higher value
# Chain of Mitogen-activated protein kinase 7 (Homo sapiens) (Q13164 whole entry, looked up, the tested form may be a part): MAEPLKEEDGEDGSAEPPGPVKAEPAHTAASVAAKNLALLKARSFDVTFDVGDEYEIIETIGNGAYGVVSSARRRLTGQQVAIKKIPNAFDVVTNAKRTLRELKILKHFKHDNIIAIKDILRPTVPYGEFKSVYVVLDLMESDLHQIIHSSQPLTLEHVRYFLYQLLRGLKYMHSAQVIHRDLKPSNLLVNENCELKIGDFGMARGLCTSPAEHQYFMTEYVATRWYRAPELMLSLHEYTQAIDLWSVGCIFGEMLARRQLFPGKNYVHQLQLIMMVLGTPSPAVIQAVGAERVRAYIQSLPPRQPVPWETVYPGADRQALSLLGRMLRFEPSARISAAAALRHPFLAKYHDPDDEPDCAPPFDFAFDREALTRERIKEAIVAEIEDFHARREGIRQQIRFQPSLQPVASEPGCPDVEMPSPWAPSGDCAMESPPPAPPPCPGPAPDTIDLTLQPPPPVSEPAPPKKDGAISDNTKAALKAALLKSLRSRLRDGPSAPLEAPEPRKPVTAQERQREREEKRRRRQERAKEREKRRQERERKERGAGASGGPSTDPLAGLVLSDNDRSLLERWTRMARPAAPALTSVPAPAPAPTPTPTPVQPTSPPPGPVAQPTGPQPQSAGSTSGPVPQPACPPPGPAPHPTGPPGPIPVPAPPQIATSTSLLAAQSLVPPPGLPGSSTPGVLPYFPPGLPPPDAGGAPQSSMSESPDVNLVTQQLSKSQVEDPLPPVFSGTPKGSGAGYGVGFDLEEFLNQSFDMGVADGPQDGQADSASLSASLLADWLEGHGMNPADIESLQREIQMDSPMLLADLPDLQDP
# [8] = galactose survival enhancers in mitochondrial complex I cybrids – cell-based, galactose medium, ATP luminescence, primary screen (AID 1645843;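 active means z-score of at least 1.8 in each of two replicates, scored against plate mean and spread of sample wells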;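 further: positive z means more ATP and so rescue of galactose-driven cybrid death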); details: complex I mutant cybrid cells, 72 h, stronger effect = higher value
# [9] = viability loss in pontine glioma line – cell-based, SU-DIPG-XXV, MIPE5.0, CellTiter-Glo, qHTS, dose response (AID 1347065; cut-off not given, nearly all actives have AC50 up to about 26 µM;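 further: cells exposed to compound for 48 hours before ATP readout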); details: CellTiter-Glo ATP luminescence
# [10] = blockers of cellular phospholipid synthesis – cell-based, LOPAC library, screen 4, primary screen (AID 1347384; call rule not given here); details: animal cells, phospholipid biosynthesis inhibition screen; at 10 µM
# [11] = compounds altering HSF1 focus formation in cells – imaging, Selleck Cancer Library (AID 1347162; in the data active means plate-normalised HSF1 focus index below about 0.46); details: human cells, HSF1 nuclear foci imaging, at 10 µM; SSMD: measured here: HSF1 foci SSMD mean; cell count: measured here: cell number; plate-normalised HSF1 focus index: stronger effect = lower value
# [12] = drug combination growth inhibition, ovarian cancer – cell-based, oncology-focused library, rucaparib conditional, profiling panel (AID 1508598); details: patient-derived ovarian cancer cells, CellTiter-Glo viability, 144 h, stronger effect = lower value
# [13] = stronger effect = lower value, cell number ratio, induced over uninduced
# [14] = measured here: relative caspase fold change +Dox/-Dox
# [15] = measured here: total cells with miR-34 induction, stronger effect = lower value
# [16] = measured here: total cells without miR-34 induction
# [17] = MELAS cybrid survival, CellTiter-Glo 48 h, stronger effect = higher value
# [18] = Rieske KO mouse fibroblast survival, CellTiter-Glo 72 h
compound,measurement,setting,value
CCOC(=O)[C@H](CCc1ccccc1)N[C@@H](C)C(=O)N1[C@H](C(=O)O)C[C@@H]2CCC[C@@H]21,AC50,[1],16.6 µM (active)
same,outcome,[2],inactive
same,outcome,[3],inactive
same,fold change,[4]; [13],0.911 (inactive) and 0.827 (inactive) and 0.868 (inactive)
same,fold change,[4]; [14],1.49 and 3.09 and 1.08
same,cell count,[4]; [15],9860 and 10700 and 9970
same,cell count,[4]; [16],10800 and 13000 and 11500
same,z-score,[5]; [17],-0.258 (inactive) and 0.537
same,z-score,[5]; [18],-0.11 and 2.28
same,remaining NAD,[6],10 nM (inactive)
same,luciferase signal,[7],316 AU (inactive)
same,z-score,[8],2.63 (inactive) and 0.46 (inactive)
O=P(O)(O)C(O)(Cc1cccnc1)P(=O)(O)O,outcome,[1],inactive
same,outcome,[2],inactive
same,outcome,[3],inactive
same,fold change,[4]; [13],0.901 (inactive) and 0.801 (inactive)
same,fold change,[4]; [14],4.65 and 1.35
same,cell count,[4]; [15],12400 and 8410
same,cell count,[4]; [16],13700 and 10500
same,z-score,[5]; [17],0.589 (inactive) and -0.187 (inactive)
same,z-score,[5]; [18],0.376 and -0.746
same,remaining NAD,[6],10 nM (inactive)
same,luciferase signal,[7],1260 AU (active)
same,z-score,[8],0.515 (inactive)
CCCCOc1ccc(CC(=O)NO)cc1,outcome,[9],inactive
same,outcome,[3],inactive
same,fold change,[4]; [13],0.904 (inactive) and 0.891 (inactive)
same,fold change,[4]; [14],1.17 and 0.62
same,cell count,[4]; [15],7500 and 10000
same,cell count,[4]; [16],8290 and 11200
same,z-score,[5]; [17],-0.309 (inactive) and 0.359 (inactive)
same,z-score,[5]; [18],0.677 and -0.599
same,remaining NAD,[6],10 nM (inactive)
same,luciferase signal,[7],44 AU (inactive)
C[C@H]1O[C@@H](n2cc(F)c(=O)[nH]c2=O)[C@H](O)[C@@H]1O,outcome,[1],inactive
same,outcome,[2],inactive
same,outcome,[3],inactive
same,fold change,[4]; [13],1.04 (inactive) and 0.788 (inactive)
same,fold change,[4]; [14],0.632 and 1.14
same,cell count,[4]; [15],3620 and 3400
same,cell count,[4]; [16],3490 and 4310
same,outcome,[10],inactive
same,z-score,[5]; [17],0.0159 (inactive)
same,z-score,[5]; [18],-0.832
same,remaining NAD,[6],10 nM (inactive)
same,z-score,[8],0.64 (inactive) and -0.08 (inactive)
COc1ccc2[nH]cc(CCNC(C)=O)c2c1,outcome,[1],inactive
same,outcome,[2],inactive
same,outcome,[3],inactive
same,outcome,[10],inactive
same,z-score,[5]; [17],-0.429 (inactive) and 0.313 (inactive) and -0.146 (inactive)
same,z-score,[5]; [18],-0.494 and 0.0961 and -0.273
same,luciferase signal,[7],68 AU (inactive)
same,z-score,[8],0.52 (inactive) and 0.205 (inactive) and 0.655 (inactive)
CCc1c2c(nc3ccc(OC(=O)N4CCC(N5CCCCC5)CC4)cc13)-c1cc3c(c(=O)n1C2)COC(=O)[C@]3(O)CC,outcome,[1],inactive
same,AC50,[2],23.5 µM (active)
same,fold change,[4]; [13],0.732 (inactive) and 1.02 (inactive) and 1.1 (inactive)
same,fold change,[4]; [14],1.79 and 1.27 and 1.62
same,cell count,[4]; [15],1660 and 2170 and 2350
same,cell count,[4]; [16],2270 and 2120 and 2140
same,SSMD,[11],-0.515
same,cell count,[11],7510
same,plate-normalised HSF1 focus index,[11],0.983 (inactive)
same,z-score,[5]; [17],-0.914 (inactive) and -2.14 (inactive)
same,z-score,[5]; [18],-0.882 and -1.55
same,viability,"[12]; at 0.000305 µM, OCI-C5x cells, with rucaparib 10 µM, 100% = cells with rucaparib alone",118% (inactive)
same,viability,"[12]; at 0.000305 µM, OCI-C5x cells, without rucaparib",117% (inactive)
same,viability,"[12]; at 0.000305 µM, OCI-P5x cells, with rucaparib 20 µM, 100% = cells with rucaparib alone",102% (inactive)
same,viability,"[12]; at 0.000305 µM, OCI-P5x cells, without rucaparib",105% (inactive)
same,viability,"[12]; at 0.00122 µM, OCI-C5x cells, with rucaparib 10 µM, 100% = cells with rucaparib alone",121% (inactive)
same,viability,"[12]; at 0.00122 µM, OCI-C5x cells, without rucaparib",124% (inactive)
same,viability,"[12]; at 0.00122 µM, OCI-P5x cells, with rucaparib 20 µM, 100% = cells with rucaparib alone",104% (inactive)
same,viability,"[12]; at 0.00122 µM, OCI-P5x cells, without rucaparib",105% (inactive)
same,viability,"[12]; at 0.00488 µM, OCI-C5x cells, with rucaparib 10 µM, 100% = cells with rucaparib alone",107% (inactive)
same,viability,"[12]; at 0.00488 µM, OCI-C5x cells, without rucaparib",112% (inactive)
same,viability,"[12]; at 0.00488 µM, OCI-P5x cells, with rucaparib 20 µM, 100% = cells with rucaparib alone",108% (inactive)
same,viability,"[12]; at 0.00488 µM, OCI-P5x cells, without rucaparib",106% (inactive)
same,viability,"[12]; at 0.0195 µM, OCI-C5x cells, with rucaparib 10 µM, 100% = cells with rucaparib alone",115% (inactive)
same,viability,"[12]; at 0.0195 µM, OCI-C5x cells, without rucaparib",124% (inactive)
same,viability,"[12]; at 0.0195 µM, OCI-P5x cells, with rucaparib 20 µM, 100% = cells with rucaparib alone",101% (inactive)
same,viability,"[12]; at 0.0195 µM, OCI-P5x cells, without rucaparib",105% (inactive)
same,viability,"[12]; at 0.0781 µM, OCI-C5x cells, with rucaparib 10 µM, 100% = cells with rucaparib alone",115% (inactive)
same,viability,"[12]; at 0.0781 µM, OCI-C5x cells, without rucaparib",109% (inactive)
same,viability,"[12]; at 0.0781 µM, OCI-P5x cells, with rucaparib 20 µM, 100% = cells with rucaparib alone",89.3% (active)
same,viability,"[12]; at 0.0781 µM, OCI-P5x cells, without rucaparib",102% (inactive)
same,viability,"[12]; at 0.313 µM, OCI-C5x cells, with rucaparib 10 µM, 100% = cells with rucaparib alone",94% (active)
same,viability,"[12]; at 0.313 µM, OCI-C5x cells, without rucaparib",106% (inactive)
same,viability,"[12]; at 0.313 µM, OCI-P5x cells, with rucaparib 20 µM, 100% = cells with rucaparib alone",81.1% (active)
same,viability,"[12]; at 0.313 µM, OCI-P5x cells, without rucaparib",89.6% (active)
same,viability,"[12]; at 1.25 µM, OCI-C5x cells, with rucaparib 10 µM, 100% = cells with rucaparib alone",70.2% (active)
same,viability,"[12]; at 1.25 µM, OCI-C5x cells, without rucaparib",87% (active)
same,viability,"[12]; at 1.25 µM, OCI-P5x cells, with rucaparib 20 µM, 100% = cells with rucaparib alone",64.9% (active)
same,viability,"[12]; at 1.25 µM, OCI-P5x cells, without rucaparib",57.1% (active)
same,viability,"[12]; at 5 µM, OCI-C5x cells, with rucaparib 10 µM, 100% = cells with rucaparib alone",50.5% (active)
same,viability,"[12]; at 5 µM, OCI-C5x cells, without rucaparib",36.9% (active)
same,viability,"[12]; at 5 µM, OCI-P5x cells, with rucaparib 20 µM, 100% = cells with rucaparib alone",34.4% (active)
same,viability,"[12]; at 5 µM, OCI-P5x cells, without rucaparib",21.1% (active)
same,remaining NAD,[6],10 nM (inactive)
same,z-score,[8],-1.4 (inactive) and -0.58 (inactive)
Cc1cc(C2CCCCC2)n(O)c(=O)c1,AC50,[9],2.35 µM (active)
same,AC50,[2],2.63 µM (active)
same,z-score,[5]; [17],0.334 (inactive) and 0.408 (inactive) and 0.404 (inactive)
same,z-score,[5]; [18],-0.762 and -0.715 and 0.148
same,remaining NAD,[6],10 nM (inactive)
same,luciferase signal,[7],52 AU (inactive)
OC[C@H]1O[C@@H](O[C@@H]2[C@@H](CO)O[C@](O)(CO)[C@H]2O)[C@H](O)[C@@H](O)[C@H]1O,outcome,[1],inactive
same,outcome,[2],inactive
same,outcome,[3],inactive
same,fold change,[4]; [13],0.922 (inactive)
same,fold change,[4]; [14],1.95
same,cell count,[4]; [15],11500
same,cell count,[4]; [16],12500
same,remaining NAD,[6],10 nM (inactive)
same,luciferase signal,[7],16 AU (inactive)
O=c1[nH]c(=O)n([C@H]2C[C@H](O)[C@@H](CO)O2)cc1F,outcome,[9],inactive
same,outcome,[3],inactive
same,fold change,[4]; [13],1.03 (inactive)
same,fold change,[4]; [14],0.977
same,cell count,[4]; [15],4160
same,cell count,[4]; [16],4020
same,z-score,[5]; [17],-1.41 (inactive) and 0.996 (inactive)
same,z-score,[5]; [18],1.5 and -0.252
same,remaining NAD,[6],10 nM (inactive)
same,luciferase signal,[7],12 AU (inactive)
same,z-score,[8],1.93 (active)
CO[C@@]12[C@H](COC(N)=O)C3=C(C(=O)C(C)=C(N)C3=O)N1C[C@@H]1N[C@@H]12,AC50,[9],9.34 µM (active)
same,AC50,[2],3.32 µM (active)
same,fold change,[4]; [13],1.21 (inactive) and 1.12 (inactive)
same,fold change,[4]; [14],0.667 and 0.791
same,cell count,[4]; [15],1280 and 1220
same,cell count,[4]; [16],1060 and 1090
same,z-score,[5]; [17],-0.241 (inactive)
same,z-score,[5]; [18],-1.21
same,remaining NAD,[6],10 nM (inactive)
same,luciferase signal,[7],44 AU (inactive)
same,z-score,[8],-1.99 (inactive)
